What all share (experiment): qHTS profiling for inhibitors of Plasmodium falciparum proliferation (AID 504749); also: nearly all actives have a fitted effect of over 60% in size
Background: Quantitative high-throughput screening tests each substance at several concentrations.

The subject of test [1] is CP191. Particulars: P. falciparum in erythrocytes, SYBR Green DNA, 72 h; series mostly up to 28.7 µM. The procedure, abridged: (§1)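 Infected RBCs, 0.3% parasitemia/2.5% Hct final; cpd 72 h, 37 C, 5% CO2; lysis buffer with saponin/triton/SYBR Green I, o/n RT dark; FI 485/535; norm. to artemisinin (0.29 uM) and DMSO.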
The subject of test [2] is CP217. Particulars: P. falciparum in erythrocytes, SYBR Green DNA, 72 h; series mostly up to 28.7 µM. The procedure, abridged:
as §1

Test [3] concerns CP250. Particulars: P. falciparum in erythrocytes, SYBR Green DNA, 72 h; series mostly up to 12.8 µM. The procedure, abridged: as §1
In test [4] the test system is CP252. Particulars: P. falciparum in erythrocytes, SYBR Green DNA, 72 h; series mostly up to 12.8 µM. The gist of the method:
as §1

Test [5] relates to CP260. Particulars: P. falciparum in erythrocytes, SYBR Green DNA, 72 h; series mostly up to 28.7 µM. The procedure, abridged: as §1
The subject of test [6] is CP265. The following applies: P. falciparum in erythrocytes, SYBR Green DNA, 72 h; series mostly up to 12.8 µM. The procedure, abridged:
as §1

Test [7] relates to CP266. Particulars: P. falciparum in erythrocytes, SYBR Green DNA, 72 h; series mostly up to 12.8 µM. The procedure, abridged:
as §1

For test [8], the system named is CP268. The following applies: P. falciparum in erythrocytes, SYBR Green DNA, 72 h; series mostly up to 28.7 µM. The gist of the method: as §1
In test [9] the test system is CP291. Particulars: P. falciparum in erythrocytes, SYBR Green DNA, 72 h; series mostly up to 28.7 µM. The procedure, abridged:
as §1

In test [10] the test system is CP325. The following applies: P. falciparum in erythrocytes, SYBR Green DNA, 72 h; series mostly up to 28.7 µM. The gist of the method:
as §1

Test [11] concerns Dd2. The following applies: P. falciparum in erythrocytes, SYBR Green DNA, 72 h; series mostly up to 28.7 µM. The gist of the method: as §1
Test [12] relates to ECU. The following applies: P. falciparum in erythrocytes, SYBR Green DNA, 72 h; series mostly up to 28.7 µM. The procedure, abridged:
as §1

Test [13] relates to ICS. The following applies: P. falciparum in erythrocytes, SYBR Green DNA, 72 h; series mostly up to 28.7 µM. The gist of the method:
as §1

Test [14] concerns JCK. The following applies: P. falciparum in erythrocytes, SYBR Green DNA, 72 h; series mostly up to 28.7 µM. The procedure, abridged:
as §1

Test [15] deals with N140. The following applies: P. falciparum in erythrocytes, SYBR Green DNA, 72 h; series mostly up to 28.7 µM. The procedure, abridged: as §1
For test [16], the system named is PC15. Particulars: P. falciparum in erythrocytes, SYBR Green DNA, 72 h; series mostly up to 28.7 µM. The gist of the method:
as §1

For test [17], the system named is PC26. Particulars: P. falciparum in erythrocytes, SYBR Green DNA, 72 h; series mostly up to 28.7 µM. The procedure, abridged: as §1
In test [18] the test system is SC27B. The following applies: P. falciparum in erythrocytes, SYBR Green DNA, 72 h; series mostly up to 28.7 µM. The gist of the method:
as §1

For test [19], the system named is TAB165. The following applies: P. falciparum in erythrocytes, SYBR Green DNA, 72 h; series mostly up to 28.7 µM. The gist of the method: as §1
Test [20] deals with W2. Particulars: P. falciparum in erythrocytes, SYBR Green DNA, 72 h; series mostly up to 12.8 µM. The procedure, abridged:
as §1

Records with an inconclusive call do not appear. The source made the active and inactive calls. Calls follow the shape of the dose curve; as a rule, active = well fitted inhibition curve with a large enough effect; inconclusive = small, poorly fitted or top-dose-only effect; inactive = flat fitted curve, though single readings scatter.
Potency is read from the fitted curve at half-maximal effect.

`C[C@]12CC[C@H]3[C@@H](CCC4=CC(=O)CC[C@@]43C)[C@@H]1CC[C@@H]2O`: the Potency result in test [1], in test [2], in test [3], in test [4], in test [5] and in test [6] was “inactive” in each case. Also, the Potency entry in [7], in test [8], in test [9], in [10], in test [11] and in test [12] was “inactive” in each case. The Potency result in [13], in test [14], in test [15], in [16], in [17] and in test [18] was “inactive” throughout. Also, the Potency entry in [19] is “inactive”.
Turning to `COc1ccc2c(c1OC)CN1CCc3cc4c(cc3[C@H]1C2)OCO4`, the Potency in test [20] is 2.28 µM (active).

The values above are taken from PubChem BioAssay (NCATS).
